Source: PubChem BioAssay (several laboratories)
eIF4H inh = human eIF4H binding inhibitors, primary screen, translation initiation inhibitor project, biochemical, uHTS, fluorescence polarization | Eukaryotic translation initiation factor 4H (Homo sapiens), Q15056 | eIF4H fluorescence polarization binding assay | inhibition, % at 35 µM | actives 0.94% (n = 290,000);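 also: calls also rest on retests at 20 µM and on dose response follow-up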
PERK inhibitor = block of dimerizer-induced PERK translation repression, primary screen, PERK inhibitor project, CHO PERK-DD cells, SEAP luminescence, HTS; Eukaryotic translation initiation factor 2-alpha kinase 3 (Homo sapiens), Q9NZJ5; actives 0.17% (n = 220,000); inhibition, % at 5.6 µM; CHO PERK-DD fusion, SEAP luminescence translation reporter;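 active = inhibition above the mean inhibition of all tested compounds plus 3 SD, set separately per screening campaign, cut at about 2.9% in these data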;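 also: PERK kinase domain activated by AP20187 dimerizer at 100 nM; 0% = DMSO with dimerizer and 100% = rapamycin at 8.4 µM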
PABP polyA inh = PABP poly(A) RNA binding inhibitors, primary screen, biochemical, fluorescence polarization, uHTS. Polyadenylate-binding protein 1 (Homo sapiens), P11940. inhibition, % at 35 µM. actives 1% (n = 290,000). AID 2014, 2009;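 also: calls also rest on retests at 20 µM and on dose response follow-up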
GRK2 inh = compounds blocking aptamer binding on GRK2 – biochemical, human GRK2, bead flow cytometry, HTS, primary screen | Beta-adrenergic receptor kinase 1 (Homo sapiens), P25098 | inhibition of aptamer binding, % at 10 µM | FAM-aptamer displacement from GRK2 | actives 0.59% (n = 330,000);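 active = inhibition of aptamer binding above 40%, roughly 3 SD of noise, on plates passing a quality check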;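 also: median bead fluorescence of bound FAM aptamer so fluorescent compounds give negative values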
PABP1 MLLE inh = inhibitors of PABP1 MLLE–PAM2 peptide binding, primary screen, biochemical, fluorescence polarization, FITC-PAM2, GST-MLLE. Polyadenylate-binding protein 1 (Homo sapiens), P11940. inhibition, % at 20 µM. actives 0.36% (n = 360,000). AID 588489, 2011; in the data active = inhibition above about 35%, passing the limit was not always enough;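 also: plate controls were DMSO wells with GST-MLLE for no effect and wells lacking GST-MLLE protein for full effect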
* marks the source's active call; other numbers are inactive results; ? = inconclusive; . = not tested or not shown; + = active, no number. The list is not random: actives were taken first. Their share in the collection is about 1.9%. Unless noted, no rule for the calls is given here.

SMILES | eIF4H inh | PERK inhibitor | PABP polyA inh | GRK2 inh | PABP1 MLLE inh
O=C(Cn1nnc2ccccc2c1=O)NCC1CCC(C(=O)O)CC1 (stereo not drawn) | -0.9 | 3.2* | -13.5 | 3.0 | -3.8
CC(NC(=O)C1CCN(S(=O)(=O)c2ccc(Br)s2)CC1)c1ccccc1 (stereo not drawn) | 2.3 | . | 1.4 | 0.0 | -6.3
CN(C=[N+](C)C)c1cccc2c1C(=O)c1ccccc1C2=O | ? | 0.5 | 22.6 | 0.0 | 86.5*
O=C(CSc1nc2sc3c(c2c(=O)n1-c1ccccc1)CCCC3)NCc1ccco1 | -2.9 | 0.4 | 13.3 | 0.0 | -1.6
CC(C)c1cc(CNC(=O)C2CCC(=O)N(CCc3ccc(Cl)cc3)C2)on1 (stereo not drawn) | -6.0 | . | -6.6 | 0.0 | 12.4
CCC(C)(C)NC(=O)C(c1ccccn1)N(C(=O)c1csnn1)C1CCCCC1 (stereo not drawn) | -5.1 | -0.5 | 7.5 | 0.0 | -1.0
CN1CCN(C2=C(Cl)C(=O)N(CCc3ccccc3)C2=O)CC1 | ? | 0.1 | -10.2 | 1.0 | 50.8*
S=c1nc(-c2ccc(Br)cc2)oc2c1CCCC2 | 6.2 | 0.8 | -1.5 | 2.0 | 31.1
Cc1ccc(/C=C/C(=O)NCc2ccco2)o1 | ? | 1.6 | + | 19.0 | .
Cc1cnc(C(=O)N2CCN(S(=O)(=O)c3cc(C(F)(F)F)cc(C(F)(F)F)c3)CC2)cn1 | . | . | . | . | -30.6
O=C(/C=C/c1ccco1)c1cccnc1 | 56.3* | . | 26.7* | 6.0 | 2.2
c1ccc(-c2csc(NC3=NCCCCC3)n2)cc1 | 2.5* | 0.7 | 64.3* | 0.0 | -6.9
O=C(O)c1ccccc1CSc1nnc2c(n1)[nH]c1ccccc12 | 3.6 | 3.1* | 5.7 | 1.0 | 40.0
Cc1cc(/C([O-])=C(/C(=S)Nc2ccc(F)cc2)[n+]2ccccc2)c(C)n1Cc1ccccc1Cl | 39.8 | 0.1 | 1.9 | 0.0 | -38.1
CCC(=O)Nc1nc(C)c(-c2csc(Nc3cccc(C(=O)O)c3)n2)s1 | -4.7 | 1.1 | -2.7 | 0.0 | 13.9
NC(N)=NS(=O)(=O)c1ccc(NC(=S)NC(=O)/C=C/c2ccco2)cc1 | 88.1 | 0.9 | + | 5.0 | 1.8
COC1=C/C(=C/c2c(N)n3cc(C)sc3nc2=O)C=CC1=O | 60.2* | 0.7 | 3.4 | 0.0 | -147.7
Cc1cc(C)c2c(N)c(C(=O)NC3CCCC3)sc2n1 | + | -0.3 | 77.1* | 4.0 | 16.3
CCc1nc2ccc(C(=O)NCCOc3ccc(OC)cc3)cn2c1N(CCC(C)C)CCN(C)C | . | . | . | . | 12.8
CC[C@]1(C(=O)OC)[C@H]2C(=O)N(Cc3ccccc3)C(=O)[C@H]2[C@H]2CN=C(SCC(=O)c3ccccc3)N21 | . | . | . | 0.0 | 37.8*
COc1ccccc1OCC(=O)NNC(=O)CCCC(=O)NNC(=O)COc1ccccc1OC | -2.7 | . | -3.7 | 2.0 | 9.1
COc1ccc(NC(=O)COC(=O)CCNS(=O)(=O)c2ccccc2)cc1OC | + | -0.4 | 58.1* | 0.0 | -19.1
CC(=O)/C(N=Nc1nc2c([nH]1)c(=O)n(C)c(=O)n2C)=C(\C)O | 18.1 | 2.2 | 0.5 | 3.0 | 54.7*
Cc1cc(Br)cn2ccnc12 | 2.0 | 3.0* | 4.3 | 0.0 | -5.6
CCOc1cc2c(C#N)c(N3CCOCC3)nc(N)c2c(N)n1 | 72.6* | . | 57.0* | 2.0 | 6.7
SMILES | eIF4H inh | PERK inhibitor | PABP polyA inh | GRK2 inh | PABP1 MLLE inh
Cc1ccc(S(=O)(=O)N2CCCC(c3nc4c(nnn4Cc4ccc5c(c4)OCCO5)c(=O)[nH]3)C2)cc1 (stereo not drawn) | . | . | . | 2.0 | 2.4
CCN(CC(=O)Nc1c(F)cccc1F)C(=O)CNC(=O)c1ccc2c(c1)OCO2 | 42.0 | . | 58.4* | 0.0 | 6.0
CCC1CCCCN1CCCNC(=O)CN1C(=O)COc2ccccc21 (stereo not drawn) | 1.4 | . | -3.7 | 0.0 | 14.2
CNC(=O)/C(=C\c1ccc2c(c1)OCO2)NC(=O)c1ccc(Br)cc1 | 8.1 | -0.3 | 5.3 | 4.0 | 7.3
c1ccc(N2CCN(Cc3ccc4c(c3)OCO4)CC2)nc1 | . | . | . | 2.0 | -0.3
Cc1cccc(C)c1NC(=S)Nc1ccc(Cl)c(Cl)c1 | -4.2 | -0.6 | 4.1 | 0.0 | 45.4*
Cc1ccc(S(=O)(=O)N2CCN(C(=O)COC(=O)CCc3ccccc3)CC2)c(C)c1 | . | . | . | 0.0 | 7.2
Cc1cc(C)cc(OCc2nnc(SCC(=O)N3CCCCC3)o2)c1 | -2.8 | . | 4.3 | 0.0 | 0.7
CNc1ccc(Br)cc(C(=O)/C=C/c2cccc(Cl)c2Cl)c1=O | 81.1 | 0.2 | 65.4* | . | -120.1
CCC[n+]1c2ccccc2cc2ccccc21 | 0.0 | . | 67.0* | 11.0 | -79.3
Cc1cccc2c1NC1(CCCC1)CC2C (stereo not drawn) | -4.7 | 1.2 | -2.8 | 1.0 | -0.1
COc1cc(NC(=O)COc2ccc(-n3cnnn3)cc2)c(OC)cc1Cl | 13.0 | -0.9 | 6.9 | 0.0 | 5.6
Cc1cc(C)nc(SCc2nnc(SCC(=O)O)n2-c2ccccc2)n1 | 3.8 | 0.4 | 6.8 | 3.0 | -6.1
COc1ccc(Nc2nnc(C)c(=O)[nH]2)c(OC)c1 | -10.4 | 4.2* | -4.5 | 0.0 | -9.4
COc1ccc(C(=O)NCc2ccc3c(c2)cc(C)n3C)cc1 | 49.1 | 1.2 | 23.8 | 1.0 | 51.1*
Cc1ccc(-c2cc(-c3ccccc3)c(C#N)c(N)n2)o1 | ? | -0.7 | 118.4* | 3.0 | 4.8
CCOC1=C2[C@H](c3ccccc3F)N(S(=O)(=O)c3ccc(C)cc3)C[C@H]2n2c(=O)n(-c3ccccc3)c(=O)n2C1 | . | . | . | . | 2.8
CC(C)CN(CC(C)C)C1=N/C(=C\c2ccco2)C(=O)N1c1ccccc1 | 69.2 | 1.1 | 53.2* | 0.0 | -49.8
N#C/C(=C\c1ccc(-c2ccccc2[N+](=O)[O-])o1)C(=O)Nc1nc(-c2cccs2)cs1 | 73.7 | 0.5 | -0.8 | 56.0* | 22.1
CC1=C(C(=O)OCCOC(C)C)C(c2cc3c(cc2Br)OCO3)C2=C(CCCC2=O)N1 (stereo not drawn) | 10.2 | -0.6 | 5.9 | 1.0 | 67.4*
CCCCNC(=O)c1ccc2nc(-c3ccco3)c(-c3ccco3)nc2c1 | 93.9* | 0.8 | + | 1.0 | 19.6
O=C(NC(=S)Nc1ccc(N2CCOCC2)cc1)c1ccccc1 | 2.4 | 0.1 | 8.2 | 0.0 | 19.7
N#Cc1cnc2nc1NCCCCCCC2 | . | . | . | . | -13.3
COc1ccc(/C=N/Nc2ncnc3sc4c(c23)CCCC4)cc1OC | -9.4 | 0.2 | 3.8 | 0.0 | -10.6
O=C(NNc1nc2ccccc2s1)C1CC1 | -10.2 | 3.6* | -3.0 | 3.0 | -7.7
OCc1nc2nc(Cl)c(Cl)nc2[nH]1 | 51.9* | 0.3 | 13.2* | 0.0 | 9.8
COc1ccc(CN2C(=O)C(CC(C)C)Nc3ncnc(N4CCCCC4)c32)cc1 (stereo not drawn) | . | . | . | 1.0 | 0.8
O=C1S/C(=C\C=C\c2ccco2)C(=O)N1c1ccccc1 | 92.2 | 1.1 | -13.6 | 4.0 | 1.5
O=C(O)Cn1c2ccccc2c2n[nH]c(=S)nc21 | 13.2 | . | 15.3 | 1.0 | 43.4*
CCCc1nc2ccccc2c(=O)n1N | -5.3 | 3.6* | -13.3 | 3.0 | -6.8
